This note sets out measurements from publication PMC5540273 (PLoS ONE, 2017).
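Also: KINOMEscan kinase panel screen.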

The experiment deals with LIMK1. Conditions: concentration: 1 μM, replicates: in singlicate; n = 1.
With `Fc1ccc(-c2nn3cccc(F)c3c2-c2ccncc2)cc1` [GW475620], the “%Inh” value is recorded as 0%. The figure for `CNc1nc(-c2ccc3c(N)n[nH]c3c2)cc(N2C[C@@H](C(=O)Nc3ccccc3)CC[C@H]2C)n1` [GSK2298859] is 0%; for `Cc1ccc(NC(=O)Nc2ccccc2F)cc1-c1ccc(C(=O)Nc2ccncc2)cc1` [GSK1398477] it is 36%. The figure for `Cc1ccc(NC(=O)c2ccc(Cl)cc2)cc1-c1ccc(C(=O)Nc2ccncc2)cc1` [GSK1398467] is 0%; for `COC(=O)C(NC(=O)NC1CCN(c2ccnc(Nc3ccc(F)cc3)n2)C1)c1ccccc1` (stereo not shown) [GSK1379712] it is 17%; for `Nc1nccc(-c2c(-c3ccc(F)cc3)ncn2C2CCN(Cc3ccccc3)CC2)n1` [SB-219980] it is 13%.

`NS(=O)(=O)c1cccc(N/C=C2\C(=O)Nc3ccc(S(=O)(=O)Cc4c(Cl)cccc4Cl)cc32)c1` [GSK398099]: the “%Inh” value worked out at 7%. The figure for `CN1c2ccc(-c3ccc(C(N)=O)cc3)cc2-c2[nH]ncc2S1(=O)=O` is 0%. The figure for `CNC(=O)c1ccc(C)c(-n2c(C)cc(OCc3ccc(F)cc3F)c(Br)c2=O)c1` is 0%; for `Nc1ncnc2occ(-c3ccc4c(c3)CCN4C(=O)Cc3cc(F)ccc3F)c12` [GSK2645446] it is 0%; for `Cc1c(Cn2c(C)c(C)n3c(=O)cc(N4CCOCC4)nc23)cccc1C(F)(F)F` [GSK2328680] it is 8%. The figure for `Cc1ccc(-c2nc(Nc3ccncc3)c3ccccc3n2)s1` [GSK189015] is 31%; for `O=C1NC(=O)C(c2ccc(Cl)cc2)=C1Nc1cccc(Cl)c1` [SB-317651] it is 0%. As to `Cn1cnc2c(N)ncnc21` [SKF-97623], the “%Inh” value is reported as 0%. The figure for `Cc1ccc(NC(=O)Nc2ccccc2)cc1-c1ccc(C(=O)Nc2ccncc2)cc1` [GSK1398471] is 18%; for `CCn1c(-c2c(N)noc2C)nc2cnccc21` [SB-737856] it is 3%. Turning to `COc1ccc(Nc2nccc(-c3ccc(NC(=O)c4cc5cc(F)ccc5[nH]4)cc3)n2)cc1` [GSK1229496], the “%Inh” value is reported as 38%. The figure for `Nc1cccc(-c2ccc3c(N)n[nH]c3c2)n1` [GSK2192730] is 0%; for `CS(=O)(=O)CCNCc1nc(-c2ccc3ncnc(Nc4ccc(OCc5ccccc5)c(Cl)c4)c3c2)cs1.Cl` [GW582764] it is 0%; for `COc1ccc(Nc2nccc(N3CCC(NC(=O)C(C)c4ccc(Cl)cc4)C3)n2)cc1` (stereo not shown) [GSK1379735] it is 19%.

For `Cc1cnc(N)c(/C=C/c2cncc(C(=O)NCCc3ccc(Cl)cc3Cl)c2)c1.Cl` [GSK190937], the “%Inh” value was 0%. The figure for `O=C(Nc1n[nH]c2nc(-c3cccs3)c(Br)cc12)C1CC1` [SB-735297] is 26%.
